Screening results deposited in PubChem by National Center for Advancing Translational Sciences (NCATS).
Shown are actives, neighbours in structure and some others; about 8.8% of the full set was active somewhere.
HT1080 IDH1KD tx: qHTS for induction of synthetic lethality in tumor cells producing 2HG: qHTS for the HT-1080-IDH1KD cell line | HT-1080 IDH1 knockdown viability, ATP luminescence, 48 h | Potency, µM (highest dose often 46.1 µM), without a hit: at the top dose activity, negative = toxicity, most hits filed as cytotoxic | 360,000 tested, 2% active;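 also: potency is read from the fitted curve at half-maximal effect; 0% = DMSO wells and -100% = cell-free medium wells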
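HT-1080-IDH1KD cells (IDH1 knocked down), 750/well in RPMI with 5% FBS, treated with compound 48 h at 37 degrees C. Viability by CellTiter-Glo luminescence, normalised to DMSO and no-cell wells; concentration-response curves classed.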
KB-V1 cytotox: qHTS assay for MDR1-selective chemotherapeutics: Primary screen using the drug-selected MDR subline cells KB-V1 | KB-V1 MDR cells viability, CellTiter-Glo, 72 h | 400,000 tested, 3.4% active | Potency, µM (doses to about 46.1 µM), hits mostly cytotoxic | AID 1347076, 2019; also: potency is read from the fitted curve at half-maximal effect; nearly all actives have a fitted effect of over 60% in size
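Compound-treated KB-V1 multidrug-resistant cells, 72 h, 37 degrees C; viability by CellTiter-Glo. Fitted qHTS curves give the values.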
HT1080NT lethal: qHTS for induction of synthetic lethality in tumor cells producing 2HG: qHTS for the HT-1080-NT fibrosarcoma cell line. HT-1080-NT fibrosarcoma viability, CellTiter-Glo ATP luminescence, 48 h. 360,000 tested, 1.6% active. Potency, µM (top dose mostly 46.1 µM), without a hit: at the top dose activity, negative = less viability, usual class: cytotoxic. AID 686970, 2013;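 also: NT is the 2HG producing partner of a matched IDH1 knockdown line; potency is read from the fitted curve at half-maximal effect; 0% = DMSO-treated cells and -100% = media-only wells without cells; nearly all actives have a fitted effect of over 55% in size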
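HT-1080-NT fibrosarcoma cells (2HG-overproducing), 750 cells/well in RPMI with 5% FBS, dosed after 2 h and incubated 48 h at 37C. CellTiter-Glo luminescence normalized to DMSO and no-cell wells; concentration-response curves fitted and classed.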
KB-3-1 cytotox: qHTS assay for MDR1-selective chemotherapeutics: Primary screen using the parental adenocarcinoma cell KB-3-1; KB-3-1 viability, CellTiter-Glo ATP luminescence, 72 h; Potency, µM (top dose mostly 46.1 µM), usual class: cytotoxic; 400,000 tested, 1.4% active; AID 1347075, 2019; also: potency is read from the fitted curve at half-maximal effect; nearly all actives have a fitted effect of over 60% in size
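Using CellTiter-Glo luminescence, growth of non-resistant KB-3-1 adenocarcinoma cells is assessed 72 h after pin-tool compound addition at 37 °C. Normalized responses across the concentration series yield fitted curves.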
IL-1B inflam inh: qHTS for Inhibitors of Inflammasome Signaling: IL-1-beta AlphaLISA Primary Screen | THP-1 LPS/ATP IL-1B secretion, AlphaLISA, 16 h; stronger effect = lower value | activity change, % at 57.5 µM | 360,000 tested, 4.7% active; in the data active = activity change below about -50%; inconclusive = mostly about -30% to -49%
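THP-1 cells pretreated 1 hr with compounds (up to 57.5 uM final), then stimulated with LPS (250 ng/mL final) plus ATP (1.25 mM final); secreted IL-1B measured by AlphaLISA after 16 hr, decreased signal indicating inhibition.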
* = called active by the depositor; i = inactive; ? = inconclusive; . = no result shown; ! = repeats disagree. Unless noted, calls follow the shape of the dose curve; as a rule, active = well fitted curve in the direction sought with a large enough effect; inconclusive = small, poorly fitted or top-dose-only effect, or another doubt; inactive = no such curve, though single readings can be large; an effect the other way counts as inactive or inconclusive. Unless noted, % is scaled to controls: 0 for no effect and ±100 for the full control effect.

SMILES	HT1080 IDH1KD tx	KB-V1 cytotox	HT1080NT lethal	KB-3-1 cytotox	IL-1B inflam inh
COC(=O)C1=C(C)NC(=O)C1(NC(=O)c1ccc(Cl)cc1)C(F)(F)F (configuration not stated)	.	i	.	i	.
O=C(NC1CCCCC1)C(c1ccc2ncccc2c1)N(Cc1ccccc1)C(=O)c1cccs1 (configuration not stated)	?	23µM*	?	i	-69*
O=S(=O)(c1ccc(Cl)cc1)N1CCN(C(=S)NCC2CCCO2)CC1 (configuration not stated)	-18%	i	-6%	i	-4
COc1ccc(CCNC(=O)CCc2ccsc2)cc1OC	17%	i	8%	i	9
Cc1cc(=O)[nH]c(SCc2csc(-c3ccccc3)n2)n1	14%	23µM*	13%	i	-9
COC(=O)c1ccc2nc(C3CCCCC3)c3c(c2c1)CCC3	-1%	i	-2%	i	3
CCCn1c(N)c(Sc2ccccc2[N+](=O)[O-])c(=O)n(CCC)c1=O	3%	i	0%	i	7
Cc1ccc(NC(=O)c2cccc(OCc3c(C)noc3C)c2)cc1S(=O)(=O)Nc1ccccc1Cl	-16%	7.3µM*	7%	i	-10
Cc1ccccc1-n1c(SCC(=O)N/N=C/c2c(C)nn(-c3ccccc3)c2C)nc2ccccc2c1=O	-14%	5.8µM*	-3%	i	1
C=CCOc1ccc(-c2nc3c(c(=O)[nH]c(=O)n3CCCC)n2C)cc1Br	0%	i	7%	?	64
COc1cc(C2C3=C(COC3=O)Oc3cc4c(cc32)OCO4)ccc1O (configuration not stated)	?	4.6µM*	?	3.7µM*	28
CC1CCC(NC(=O)C2COc3ccccc3O2)CC1 (configuration not stated)	18%	i	12%	i	-3
CN1C(=O)N(CC(=O)NCc2ccc(Cl)cc2Cl)C(=O)C12CCCCC2	-1%	i	-4%	i	-54*
CCC(C)NC(=O)CCC(=O)Nc1ccc2nc(N3CCOCC3)cc(C)c2c1 (configuration not stated)	8%	i	14%	i	6
O=C(Nc1cccc(S(=O)(=O)N2CCCC2)c1)c1ccc(Cl)nc1	6.5µM*	?	?	?	7
CCCCn1c(-c2csc3c2CCCC3)n[nH]c1=S	-22%	21µM*	-3%	i	-3
Cc1nnc(NC(=O)c2ccc(Br)o2)s1	9%	i	6%	i	3
CC(C)CN1CCC(=O)N([C@H](COc2ccccc2)c2ccccc2)CC1	0%	?	-1%	i	-8
NS(=O)(=O)c1ccc(N/C=C\C(=O)c2cccc3ccccc23)cc1	-16%	i	-21%	i	11
O=C1C=C(c2ccc(Oc3ccccc3)cc2)C[C@@H](c2ccc3c(c2)OCO3)C1	10%	i	2%	i	-3
COc1cc(Cl)c(C)cc1NC(=O)c1ccccc1NC(=O)CN1CCN(c2ccccn2)CC1	-19%	i	?	i	-66*
O=C(O)c1ccc(/C=N\Nc2ccc(S(=O)(=O)N3CCOCC3)cc2[N+](=O)[O-])cc1	9%	i	2%	i	3
CN(CC(=O)Nc1ccc(Cl)cc1)C(=O)CCC1CCCC1	5%	i	7%	i	0
COc1ccccc1CN(C)C(=O)c1cc(-c2cc(OC)c(OC)c(OC)c2)nc2ccccc12	18µM*	?	15µM*	i	?
Cn1c(-c2ccccc2)c(C(=O)CCl)c2ccccc21	10µM*	?	15µM*	?	-118*
SMILES	HT1080 IDH1KD tx	KB-V1 cytotox	HT1080NT lethal	KB-3-1 cytotox	IL-1B inflam inh
COc1ccc(C2c3c(-c4ccccc4O)n[nH]c3C(=O)N2CCc2ccc(OC)c(OC)c2)cc1 (configuration not stated)	?	?	-26%	i	-51*
CC(=O)c1c(C(C)=O)c(C)n(Cc2ccc3c(c2)OCO3)c1C	-8%	2.6µM*	-9%	13µM*	-1
O=C(N/N=C/c1ccccc1F)NC12CC3CC(CC(C3)C1)C2	1%	i	7%	i	7
CCOC(=O)C1=C(C)NC(=O)NC1c1ccc(OC)c(Cl)c1 (configuration not stated)	?	21µM*	-1%	i	17
COc1ccc(CCN2C(=O)c3[nH]nc(-c4ccccc4O)c3C2c2cccc(Cl)c2)cc1 (configuration not stated)	12µM*	?	23µM*	18µM*	-26
C=CCN1C(c2ccccc2)=CS/C1=C(\C#N)c1nnc2n1CCCCC2	-5%	?	5%	i	-17
O=C1/C(=C/c2cccnc2)SC(=S)N1N1CCOCC1	2%	i	6%	i	26
O=S(=O)(CS(=O)(=O)c1ccc(Cl)cc1)c1ccc(Cl)cc1	-27%	i	-29%	i	.
CCCCCCCCN1C(=O)[C@H](CC(=O)N2CCN(C(=O)C3CC3)CC2)C[C@@]2(C(=O)OC)CCCCC=C12	?	?	?	i	-51*
CN1CCN(c2nc(-c3ccncc3)nc3ccccc23)CC1	?	?	?	i	-57*
COc1cccc(C(=O)Oc2cc3c4c(c2)C(C)=CC(C)(C)N4C(=O)C3=O)c1	4.5µM*	i	7.1µM*	i	29
COC(=O)c1c(C)n(-c2ccccc2)c2ccc(O)cc12	?	21µM*	11µM*	?	23
Cc1ccc2c(=O)cc(C(=O)Nc3ccc(S(=O)(=O)N4CCCCCC4)cc3)oc2c1C	.	i	.	i	.
COc1cccc(/C=N/NC(=O)c2cc3c(OC)c(OC)ccc3[nH]2)c1OC	6.5µM*	i	?	9.2µM*	26
CC(C)C(N)c1csc(NC(=O)Nc2ccccc2C(C)(C)C)n1 (configuration not stated)	?	i	?	i	-60*
N=c1n(CC(=O)O)c2ccccc2n1Cc1ccccc1Cl	0%	i	-3%	i	19
O=C(Nc1cccc(Cl)c1)C1CCCN(S(=O)(=O)c2ccc(F)cc2)C1 (configuration not stated)	?	6.5µM*	?	?	-51*
